# Bioassay records: PubChem BioAssay, National Center for Advancing Translational Sciences (NCATS)
# Nrf2 inh: Nrf2 pathway inhibition | A549 ARE-Fluc reporter, luciferase luminescence, 18-24 h | Potency, µM (highest dose often 46 µM), hits mostly inhibitors | actives 2.1% (n = 360,000); also: nearly all actives have a fitted effect of over 60% in size
#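 Reporter: ARE-Fluc in A549. Exposure: 18-24 h, 37 °C, 5% CO2, 5% FBS OPTI-MEM. Readouts: fluorescent cytotoxicity (CellTiter-Fluor), then luminescent Nrf2 signal after BugLite.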
# A549 tox: A549 cytotoxicity, counter-screen for Nrf2 inhibitors. A549 ARE-Fluc cells, CellTiter-Fluor viability, 18-24 h. Potency, µM (titrated, usually from 46 µM), hits mostly inhibitors. actives 0.16% (n = 390,000). AID 504648
#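 Cytotoxicity counterscreen: CellTiter-Fluor fluorescence was measured in A549 ARE_Fluc cells after 18-24 h of compound exposure in a concentration series. The subsequent BugLite luminescent read reports ARE-luciferase activity.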
# KB-3-1 cytotox: kills parental KB-3-1 adenocarcinoma cells; KB-3-1 viability, CellTiter-Glo ATP luminescence, 72 h; Potency, µM (titrated, usually from 46.1 µM), actives largely listed as cytotoxic; actives 1.4% (n = 400,000); also: nearly all actives have a fitted effect of over 60% in size
#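 Parental KB-3-1 viability, qHTS format: 72 h compound exposure, 37 °C; CellTiter-Glo; media-only wells and DMSO plates as controls; concentration-effect fits on corrected data.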
# Giardia killer: kills Giardia lamblia. actives 0.15% (n = 340,000). AID 540267. activity change, % at 7.66 µM, hits read low. Giardia lamblia trophozoite viability; in the data active = activity change below about -80%; inconclusive = between about -30% and that limit;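 also: parasites exposed to compound for two days anaerobically before the ATP read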
#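 Viability, read as ATP luminescence: trophozoites at 100 cells/well, compound added, 48 hrs anaerobic at 37 deg C, then 15-30 min room-temperature development before reading.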
# KB-V1 MDR tox: KB-V1 MDR subline cytotoxicity | Potency, µM (doses to about 46.1 µM), usual class: cytotoxic | KB-V1 MDR cells viability, CellTiter-Glo, 72 h | actives 3.4% (n = 400,000) | AID 1347076; also: nearly all actives have a fitted effect of over 60% in size
#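 Cells of the MDR subline KB-V1 are plated, dosed with compound at multiple concentrations, and incubated 72 h at 37 degrees C; CellTiter-Glo is then added and luminescence read after 10 min.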
# PI4K2A block: PI4K2A (human) kinase inhibition. Q9BTU6. purified PI4K2A, ADP-Glo luminescence, 1 h; active compounds read low. activity change, negative = inhibition, % at 76.9 µM. actives 0.13% (n = 420,000); in the data active = activity change below about -50%; inconclusive = mostly about -30% to -49%
# Target sequence (Q9BTU6 whole entry, looked up): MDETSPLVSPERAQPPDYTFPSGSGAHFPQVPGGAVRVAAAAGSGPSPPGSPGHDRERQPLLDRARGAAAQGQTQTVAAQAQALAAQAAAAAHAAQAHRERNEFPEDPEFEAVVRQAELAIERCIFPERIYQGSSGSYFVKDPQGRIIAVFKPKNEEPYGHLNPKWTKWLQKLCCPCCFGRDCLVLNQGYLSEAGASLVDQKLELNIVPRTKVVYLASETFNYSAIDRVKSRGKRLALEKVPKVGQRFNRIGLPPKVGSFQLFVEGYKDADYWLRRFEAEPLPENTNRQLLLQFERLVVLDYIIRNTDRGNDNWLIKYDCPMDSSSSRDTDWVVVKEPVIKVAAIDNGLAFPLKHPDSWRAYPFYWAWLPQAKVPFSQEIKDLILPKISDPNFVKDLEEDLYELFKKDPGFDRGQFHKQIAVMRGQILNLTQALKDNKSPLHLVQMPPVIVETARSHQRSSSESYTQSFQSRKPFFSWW
#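 In this quantitative HTS, ADP production by PI4K2A was quantified luminescently after 1 h at ambient temperature; 100 microM adenosine served as plate-quality control.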
# Numbers stand for hits; – = inactive; ? = inconclusive; · = no result given. Rows were chosen to be rich in hits. Some 5.7% of all compounds tested hit in one or more screens of this group. Unless noted, calls follow the shape of the dose curve; as a rule, active = well fitted curve in the direction sought with a large enough effect; inconclusive = small, poorly fitted or top-dose-only effect, or another doubt; inactive = no such curve, though single readings can be large; an effect the other way counts as inactive or inconclusive.
SMILES,Nrf2 inh,A549 tox,KB-3-1 cytotox,Giardia killer,KB-V1 MDR tox,PI4K2A block
C[C@@H]1CCN(C2CC2)S(=O)(=O)c2c(cccc2N2CC[C@H](N(C)C)C2)O1,·,·,·,·,·,–
CCOC(=O)c1c(NC(=O)CN2CCCc3ccccc32)sc(C(C)=O)c1C,–,–,–,–,4.11µM,–
O=C(NCCc1ccccc1)c1nc2c(nnn2Cc2ccccc2Cl)c(=O)[nH]1,·,?,–,–,15µM,–
O=S1(=O)CC2c3ccccc3CN2CN1Cc1ccc(F)cc1 (centres undefined),·,·,·,·,·,–
O=C(Nc1ccc(Br)cn1)c1ccc(Cl)s1,?,–,?,–,–,–
Cc1cc2nc(CCN(C(=S)NCC(C)C)C3CCCC3)[nH]c2cc1C,?,?,–,–,16µM,–
CCCCNC(=O)C[C@H]1C[C@@]2(C(=O)OC)C(=C[C@H](C(C)(C)C)O[C@@H]2C)N(CCc2ccc(OC)c(OC)c2)C1=O,·,·,·,·,·,–
CCCCNC(=O)C[C@H]1C[C@@]2(C(=O)OC)C(=C[C@H](COCc3ccccc3)O[C@@H]2C)N(Cc2ccccc2)C1=O,·,·,·,·,·,–
COc1ccc(S[C@]2(C(=O)N3CCCC3)CC(=O)N(C(=O)c3ccccc3)[C@@H]2c2ccc(OC)cc2)cc1,·,·,·,·,·,–
COc1cc2cc3c(N)c(C(=O)Nc4sc(C)c(C)c4C#N)sc3nc2cc1OC,?,–,–,–,–,-50
O=C(Nc1ccc(Cl)cc1)c1ccc(-n2cccn2)c([N+](=O)[O-])c1,?,?,?,–,14.6µM,–
Cc1ccc(C(=O)NC(=S)/C=C2\N(C)c3ccccc3C2(C)C)cc1,18µM,?,?,–,?,–
O=C(Nc1cc(Cl)cc(Cl)c1)N1CCN(C(=O)C2CCCO2)CC1 (centres undefined),16.4µM,–,?,–,?,–
CCCOc1cccc(-c2cc(-c3n[nH]c(=S)n3CC)c3ccccc3n2)c1,13µM,?,–,–,?,–
CCCC(=O)N1CCN(c2ccc(NC(=O)c3ccc([N+](=O)[O-])o3)cc2)CC1,?,?,–,-81.6,?,–
CCOC(=O)c1ccc(Nc2c(CC)c(C)nc3ncnn23)cc1,26µM,–,–,–,23µM,–
COc1ccc(S(=O)(=O)NCCc2sc(-c3cccc(F)c3)nc2C)cc1,·,–,–,·,–,–
C=CCNC(=O)Nc1ccc2c(c1)[C@]1(CC(=O)N(CC(C)C)C1c1ccccc1)C(=O)N2C (some centres undefined),·,·,·,·,·,–
CC(C)Oc1cccc(C(=O)C2CCCN(C(=O)c3cc(C(F)(F)F)[nH]n3)C2)c1 (centres undefined),–,–,?,–,21µM,–
O=C(/C=C/c1ccccc1[N+](=O)[O-])c1ccccc1Br,16µM,?,?,–,?,–
COc1ccc(NC(=O)/C(Cl)=C(/Cl)S(=O)Cc2ccccc2Cl)cn1 (centres undefined),–,15µM,18µM,–,?,–
C[C@H]1[C@@H](OC(=O)NCc2ccccc2Cl)CC[C@@]23CCCN2C(=O)CCC[C@@H]13,·,·,·,·,·,–
CN(C)c1ccc(/C=C/c2cncc3ccccc23)cc1,·,·,–,·,–,·
COc1ccc(-n2c(SCC(=O)Nc3ccc4cn[nH]c4c3)nnc2-c2ccccc2)cc1,·,·,·,·,·,–
CN(C)CCNc1nccc(N2CCN(C)CC2)n1,·,·,?,·,–,·
SMILES,Nrf2 inh,A549 tox,KB-3-1 cytotox,Giardia killer,KB-V1 MDR tox,PI4K2A block
Cc1onc(-c2ccccc2Cl)c1C(=O)N/N=C(\N)COc1ccc(Cl)cc1,?,–,?,–,14.6µM,–
c1ccc2c(c1)nnn2-c1ncnc2sc3c(c12)CCCC3,–,–,–,–,16µM,–
CNC(C)C#Cc1c(-c2cc(OC)c(OC)c(OC)c2)noc1C (centres undefined),–,–,–,–,?,–
CCc1cccc2c(C(=O)CN3C(=O)NC4(CCc5ccccc54)C3=O)c[nH]c12 (centres undefined),?,–,?,–,?,–
CCS(=O)(=O)n1nc(-c2ccc(C)cc2)nc1N,–,–,–,–,–,–
CC(=C(CCOC(=O)C(C)C)SSC(CCOC(=O)C(C)C)=C(C)N(C=O)Cc1cnc(C)nc1N)N(C=O)Cc1cnc(C)nc1N,·,·,·,·,·,–
Cc1ccc(CCn2c3c(c4cc(Cl)ccc42)CN(C)CC3)cn1,·,·,·,·,·,–
COC(=O)/C=C\C(=O)OC,·,·,·,·,·,–
O=C(/C(=C/c1ccc(Cl)cc1)c1nc2ccccc2[nH]1)c1ccccc1,?,?,5.2µM,–,?,–
Cc1ccc(S(=O)(=O)NCC2CN(S(=O)(=O)c3ccc(C)cc3)c3ccccc3C(=O)N2c2ccc(F)cc2)cc1 (centres undefined),·,·,·,·,·,–
Cc1cccc(N=Nc2c(C)c(C#N)c(O)[nH]c2=O)c1,–,–,–,-97,–,–
O=C(NC1(C(F)(F)F)N=C(c2ccccc2)NC1=O)c1ccc(Cl)cc1Cl (centres undefined),–,–,–,–,18µM,–
CC(C)(C)CC(C)(C)NC(=O)CSCC(=O)Nc1ccc2ccccc2c1,16µM,?,–,–,–,–
CCN(CC)c1ccc(CN2CCCCCC2)cc1,–,–,?,–,18µM,–
COc1ccc2c3c([nH]c2c1)C1=NCC[C@]12c1ccccc1N=CN2CC3,·,·,·,·,·,–
CC(=O)c1cc(-c2ccccc2)n(CC(=O)N2CCC(C)CC2)c1C,–,–,–,–,5.8µM,–
COCCCNC(=O)C[C@H]1C[C@H](C(=O)N2CCCCC2)[C@@]2(CCc3ccccc3)c3[nH]c4cc(-c5ccco5)ccc4c3CCN2C1=O,23.1µM,–,–,–,–,–
O=C(Nc1ccccc1N1CCN(C(=O)c2ccccc2)CC1)c1ccc([N+](=O)[O-])o1,–,–,?,-86,?,–
Cc1cccc(NC(=O)OC2CC3CC2[C@H]2CCCCN2C3)c1 (some centres undefined),·,·,·,·,·,–
O=c1cc(CSc2nc(NCc3ccccc3)c3ccccc3n2)nc2ccc(Cl)cn12,–,–,–,–,2.31µM,–
Cn1c(SCC(=O)N(Cc2ccccc2)C(C)(C)C)nc2ccccc21,·,–,–,–,20.6µM,–
CCc1c(C)nc2ncnn2c1N1CCCC(C(=O)NCCc2ccc(OC)cc2)C1 (centres undefined),·,–,?,–,15µM,–
C[C@H]1[C@@H](OC(=O)Nc2ccc(C(F)(F)F)cc2)CC[C@@]23CCCN2C(=O)CCC[C@@H]13,·,·,·,·,·,–
O=C(COc1ccc([N+](=O)[O-])cc1)N1CCN(c2nnc(-c3ccccc3)c3ccccc23)CC1,23.1µM,–,–,–,–,–
CCCCCCCCCCCCCCCC(C)C1=NCCN1 (centres undefined),·,·,–,·,–,·
CC(=O)c1ccccc1C(=O)N1CCCC(CCC(=O)N2CCN(c3ccccn3)CC2)C1 (centres undefined),–,–,–,–,–,–
CCCN(CCC)CCNC(=O)C1CCN(Cc2nc(-c3ccc(Cl)cc3)oc2C)CC1,–,?,23µM,–,?,–
COc1ccc(Cl)cc1NC(=O)c1sc2nc(C)nc(N3CCOCC3)c2c1C,20.6µM,–,–,–,–,–
CCC[C@H]1[C@@H](N(C)CC2CCCCC2)CC[C@@]23CCCN2C(=O)CCC[C@@H]13,·,·,·,·,·,–
